In assay [1] the test system is HaCat. As to the kind of experiment: Cytotoxic Profiling of Annotated Libraries Using Quantitative High-Throughput Screening (AID 1296008). Particulars: Five cell lines viability, CellTiter-Glo ATP luminescence, 48-72 h; max response: stronger effect = lower value. Put shortly: (§1)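 Cells exposed to compounds for 48 or 72 hr at 37 degrees Celsius. Viability read as ATP-coupled luminescence with CellTiter-Glo after 10 min at room temperature.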

Assay [2] relates to NIH3T3. Described as above. Particulars: Five cell lines viability, CellTiter-Glo ATP luminescence, 48-72 h; max response: stronger effect = lower value. Put shortly:
as §1

For assay [3], the system named is HACAT. As to the kind of experiment: qHTS assay to identify novel small-molecules to repurpose for Merkel cell carcinoma treatment (AID 1296009). To be noted: MCC and control cell lines, CellTiter-Glo viability, 72 h; at 44.8 µM (top of the series) unless noted. Put shortly:
(§2)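 CellTiter-Glo luminescence after 72 hr compound exposure at 37 degree celsius gave cell viability. Libraries NPC and MIPE were run as 8- and 11-point dose responses; RLUs normalized to DMSO (negative) and no-cell (cytotoxicity) controls.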

The next assay deals with MCC-13. Described as above. Particulars: MCC and control cell lines, CellTiter-Glo viability, 72 h; series mostly up to 46 µM. Put shortly:
as §2

In the next assay the test system is MCC-26. Described as above. To be noted: MCC and control cell lines, CellTiter-Glo viability, 72 h; series mostly up to 46 µM. The method in brief:
as §2

In a further assay the test system is MKL-1. The assay is described as above. To be noted: MCC and control cell lines, CellTiter-Glo viability, 72 h; series mostly up to 46 µM. Put shortly: as §2
Another assay relates to MKL-2. The assay is described as above. Particulars: MCC and control cell lines, CellTiter-Glo viability, 72 h; series mostly up to 46 µM. Put shortly:
as §2

In assay [4] the test system is NIH3T3. The description is as above. To be noted: MCC and control cell lines, CellTiter-Glo viability, 72 h; at 44.8 µM (top of the series) unless noted. The method in brief: as §2
For the next assay, the system named is KB-3-1. As to the kind of experiment: Cytotoxic Profiling of Annotated Libraries Using Quantitative High-Throughput Screening (AID 1296008). Particulars: Five cell lines viability, CellTiter-Glo ATP luminescence, 48-72 h; max response: stronger effect = lower value. Put shortly: as §1
For another assay, the system named is HEK293T. In words: qHTS assay to identify novel small-molecules to repurpose for Merkel cell carcinoma treatment (AID 1296009). Particulars: MCC and control cell lines, CellTiter-Glo viability, 72 h; at 44.8 µM (top of the series) unless noted. The method in brief:
as §2

Where “and” joins values, the source holds several entries; their conditions need not be identical. Equal entries are not always repeated. Results filed as inconclusive are left out. Unmarked numbers belong to inactive results. Calls of active or inactive are those of the source. Calls come from the whole dose curve; as a rule, active = well fitted inhibition curve with a large enough effect; inconclusive = small, poorly fitted or top-dose-only effect; inactive = flat fitted curve, though single readings scatter.
% is set by controls: 0 for no effect and ±100 for the full control effect; potency is the fitted concentration of half-maximal effect.
Note: nearly all actives have a fitted effect of over 60% in size.

Consider `Cc1nc2c([nH]1)c(=O)n(C)c(=O)n2Cc1ccco1`, for which the compound was classed as inactive with HaCat [1] and in the assay with HACAT [3]. For the same compound, the max response in the assay with NIH3T3 [2] is -4.53%. Further, the Potency entry in the assay on MCC-13, in the assay on MCC-26, with MKL-1 and in the assay with MKL-2 was “inactive” in each case.

In the case of `CCCCOCCOCCOCc1cc2c(cc1CCC)OCO2`, the max response was 2.25% and -5.48% in the assay with HaCat [1]; -13.2% and 0.929% in the assay on NIH3T3 [2]. Also, the Potency result in the assay on MCC-13, in the assay with MCC-26 and with MKL-2 was “inactive” in each case.

As for `C=CCc1ccccc1OCC(O)CNC(C)C` (stereo unspecified), the figures for the max response with HaCat [1] and with NIH3T3 [2] were 4.41% and -0.59%, respectively. For the same compound, the Potency result with MCC-13, in the assay on MCC-26, in the assay on MKL-1 and with MKL-2 was “inactive” throughout.

On to `OCCN1CCN(CCCN2c3ccccc3C=Cc3ccccc32)CC1`, for which the outcome in the assay with HaCat [1], in the assay on NIH3T3 [2], in the assay on HACAT [3] and in the assay on NIH3T3 [4] was inactive. In addition, the Potency entry in the assay on MCC-13, in the assay on MCC-26 and in the assay with MKL-2 was “inactive” each time.

For the compound `CCN(Cc1ccncc1)C(=O)C(CO)c1ccccc1` (stereo unspecified), the outcome in the assay with HaCat [1] and in the assay with HACAT [3] was inactive. Further, in the assay with NIH3T3 [2], the max response is -10.9%. Also, the Potency entry in the assay on MCC-13, in the assay with MCC-26, in the assay with MKL-1 and in the assay on MKL-2 was “inactive” each time.

For the compound `CCN(CC)CCCN(c1ccccc1)C1Cc2ccccc2C1`, the compound was classed as inactive in the assay with HaCat [1] and in the assay with HACAT [3]. The max response in the assay on NIH3T3 [2] is -8.45%. Besides, the Potency result in the assay with MCC-13, with MCC-26 and in the assay on MKL-1 was “inactive” each time.

Turning to `CC(=O)[C@]1(O)Cc2c(O)c3c(c(O)c2[C@@H](O[C@H]2C[C@H](N)[C@H](O)[C@H](C)O2)C1)C(=O)c1ccccc1C3=O`, the Potency with HaCat [1] was 0.0596 µM (active); in the assay on NIH3T3 [2] it was 0.0841 µM (active); in the assay on MCC-13 it was 3.76 µM (active); with MCC-26, 1.33 µM (active); in the assay with MKL-1, 0.119 µM (active); with MKL-2, 0.0944 µM (active).

In the case of `NS(=O)(=O)c1cc2c(cc1Cl)NC(C1CC3C=CC1C3)NS2(=O)=O` (stereo unspecified), in the assay with KB-3-1, the max response was -20.4%. Also, in the assay with HEK293T, the compound was called inactive. Moreover, the Potency result with MCC-13, in the assay with MCC-26, in the assay with MKL-1 and in the assay with MKL-2 was “inactive” each time.

Regarding `Brc1c(NC2=NCCN2)ccc2nccnc12`, the max response in the assay with KB-3-1 was -13.6%; in the assay on NIH3T3 [2], -5.35%. The Potency result in the assay on MCC-13, in the assay on MCC-26 and with MKL-2 was “inactive” in each case.

On to `CCN(CC)CCOCCOC(=O)C1(c2ccccc2)CCCC1`, for which, in the assay with HACAT [3], the compound was classed as inactive. The Potency result with MCC-13, with MCC-26, with MKL-1 and with MKL-2 was “inactive” each time.

As for `CCn1nc(C(=O)O)c(=O)c2cc3c(cc21)OCO3`, the compound was called inactive in the assay with HEK293T. In addition, the Potency entry with MCC-13, in the assay on MCC-26, in the assay on MKL-1 and with MKL-2 was “inactive” throughout.

For `CN1C[C@H](C(=O)N[C@]2(C)O[C@@]3(O)[C@@H]4CCCN4C(=O)[C@H](Cc4ccccc4)N3C2=O)C[C@@H]2c3cccc4[nH]cc(c34)C[C@H]21`, the max response in the assay with HaCat [1] is -5.88%. Also, the Potency result with MCC-13, with MCC-26 and in the assay with MKL-2 was “inactive” in each case.

On to `N[C@@H](COP(=O)(O)O)C(=O)O`, for which the figures for the max response in the assay on KB-3-1 and in the assay on NIH3T3 [2] were -0.563% and -2.11%, respectively. The Potency result in the assay on MCC-13, with MCC-26, in the assay with MKL-1 and with MKL-2 was “inactive” each time.

In the case of `C#CCN(C)CCCOc1ccc(Cl)cc1Cl`, the Potency result in the assay with MCC-13, with MCC-26 and in the assay on MKL-2 was “inactive” throughout.

With `CCOC(=O)C1=C(C)NC(C)=C(C(=O)OC)C1c1cccc(Cl)c1Cl` (stereo unspecified), the compound was classed as inactive in the assay with HaCat [1] and in the assay on HACAT [3]. Further, the Potency result in the assay on MCC-13, with MCC-26, with MKL-1 and with MKL-2 was “inactive” throughout.

Turning to `COCCc1ccc(OCC(O)CNC(C)C)cc1` (stereo unspecified), the outcome in the assay with HACAT [3], with HEK293T and in the assay on NIH3T3 [4] was inactive. Also, the Potency result with MCC-13, in the assay with MCC-26 and in the assay on MKL-2 was “inactive” throughout.

For `Cc1cccc(C)c1NC(=O)C(C)N` (stereo unspecified), in the assay with HACAT [3], the result was inactive. The Potency result in the assay with MCC-13, in the assay with MCC-26, in the assay on MKL-1 and with MKL-2 was “inactive” in each case.

Consider `Fc1ccc(C(c2ccc(F)cc2)N2CCN(C/C=C/c3ccccc3)CC2)cc1`, for which the Potency entry in the assay with MCC-13 and with MCC-26 was “inactive” throughout.

For `CN(C)CCCN1c2ccccc2Sc2ccc(C(F)(F)F)cc21`, the Potency result in the assay on MCC-26 was “inactive”. In addition, in the assay with MKL-2, the Potency is 13.3 µM (active).

Regarding `CCc1c(C)[nH]c2c1C(=O)C(CN1CCOCC1)CC2` (stereo unspecified), the max response with KB-3-1 is -8.21%. Further, the call in the assay on NIH3T3 [2] and in the assay with NIH3T3 [4] was inactive. Moreover, the Potency entry in the assay with MCC-13 and in the assay on MCC-26 was “inactive” each time. In the assay with MKL-2, the Potency was 9.44 µM (active).

As to `CN(C)CC[C@@H](c1ccc(Br)cc1)c1ccccn1`, in the assay on HACAT [3], the compound was classed as inactive. Further, the Potency entry in the assay on MCC-13, in the assay with MCC-26 and in the assay on MKL-2 was “inactive” in each case.

Consider `CC1=NS(=O)(=O)c2cc(Cl)ccc2N1`, for which the compound was classed as inactive in the assay on HACAT [3] and in the assay with NIH3T3 [4]. Besides, the Potency result in the assay on MCC-13, in the assay with MCC-26, with MKL-1 and with MKL-2 was “inactive” throughout.

For the compound `COc1ccc2c(c1OC)C(=O)O[C@@H]2[C@H]1c2c(cc3c(c2OC)OCO3)CCN1C`, the max response in the assay with KB-3-1 is -12.5%; with NIH3T3 [2], -0.798%. For the same compound, the Potency entry in the assay on MCC-13, with MCC-26, in the assay on MKL-1 and in the assay on MKL-2 was “inactive” throughout.

(Values after PubChem BioAssay (NCATS).)
